Test system: VDR:RXRa (NR concentration 270 nM, RXRa partner concentration 90 nM)
Assay: PBM binding z-score (relative to random genomic background probes); higher = stronger binding; sequences stand for … in GC…GCGATTGACAGCGTAGAATGAAGG
Procedure: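 Protein-binding microarray (Agilent 4x180K custom design, double-stranded 60-nt probes: 5' GC cap, 34-nt variable region, 24-nt constant primer region; full probe sequence given). Purified or IVT nuclear receptor:RXRα heterodimers (3:1 NR:RXRα, mostly 270:90 nM) or homodimers were incubated for 1 h in PBS with 2% milk and no ligand, then detected with Alexa488 antibodies. Fluorescence from o1-orientation probes (~5 replicates averaged) was converted to z-scores against 500 random hg19 background probes. Variable regions are seed direct-repeat (DR0–DR5) sites, all their single-nucleotide variants and half-site ablations.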

Row | Sequence | PBM binding z-score
1 | TTACCAAGGTGAAGGTCGCTGATCCCTCTGTAGA | 0.493
2 | ATCGAAAGGTCGAGGTGAATATAGAGAAAGGGAA | 2.45
3 | TAGCCTAGGTCATGGGCCAGTATTCCACGCGAAC | 2.09
4 | TCTTCTAGGTCAACGATGGTCAGCTAATCTGCTA | 2.41
5 | TTACCAAGGTGAGCTTAGGTCGTTGATCCAACTC | 0.561
6 | ATCTCTAGGTAAAGATAGTGCAGTGAATGCAAAT | 0.0652
7 | GCTTCTAGGTCAACTGATGGTCAGCTAAAGCTCG | 2.06
8 | GCTGCTAGGTCAACTGATGGTCAGCTACAGCTCG | 1.51
9 | GGACCAAGGTGAATAGGTCGTTGATGAGTAGGCG | 0.886
10 | CAATCTAGGTCAAGGTCAAAGTCGGTTTGTGCCA | 4.97
11 | CCTATTAGTTGACCAGAAGGGCAACCGAAGCTCG | 0.596
12 | TCATATAGGTAAATGCTAGGTGACAGTCCGATCT | 0.746
13 | TAGGCTAGGTCATTCAGGGGCCAGTATAGAAAGC | 3.24
14 | GCTCGGAGGGCAAGGTCAGAGCTTTGTCCGTAGA | 1.72
15 | CACCCTAGGTCAGGGCCAGTATAGGAGGAACGTT | 0.555
16 | CCGGCTGGGGCAAAGGTTACCATACTCAGTACGA | 1.58
17 | CCTTACGGGTCACGAGGCTATAGCACGACGAGCG | 3.93
18 | TATACAGGGTCAAAGGCCACAGTACGAATGTCGA | 5.15
19 | CCTACTGGGCCAAGAAGGTCATTGATGCCGATAA | 3.97
20 | TCATATAGGTAAATGCTAGGTGAGAGTCCGATCT | 0.644

Row | Sequence | PBM binding z-score
21 | AGTTAAAGTTCATCTAGGTAACGTAAGATATGCT | 4.42
22 | TCTTGTAGATCAAAGATTAAGAAAGCCGAAGCCT | 0.389
23 | CGAACTAGGTCACAACAGGACAGTGAAGGATGAT | 2.16
24 | GCTCGGAGCACAAGGTCAGAGCTTTGTCCGTAGA | 1.2
25 | TAGCCTAGGTCATGGGCCAGTAAACCACGCGAAC | 2.07
26 | CGAACTAGGTCGTTGACAGGACAGTGAATAGTAA | 0.71
27 | GGAACGAGGGCAAAGTTGATAGGATCTGTCGACG | 1.37
28 | ATCTCTAGGTAAAAGTTCAGTGGATCCCGAGGAT | 1.21
29 | AGAATGAGGTTATACGTAGATCAGGGTAGAAAGT | 1.49
30 | CGTCAAAGTTAAACTAAGGTAACGTAAAGCACGC | 0.371
31 | CATCCAAGGTCAAGGTCAGTGAAAGAGACTCGAA | 5.07
32 | TCGAGTAGGTTACCAATGAGGCATTCAGCTTTCT | -0.192
33 | CGAACTAGGTCAAGGACAGTCAATCTCCGCACGC | 1.61
34 | CGTCCAAGGTCAATGCCAGGTCAGTGAAAGCATT | 4.96
35 | CAAACTAGATCAAGGTCAAAGTCGGTTTGTGCCA | 4.12
36 | CCTTACGGGTCACGAGGTTATAACACGACGAGCG | 5.28
37 | ACTATTAGTTGACTTAGGGCAGCCGATACGACGC | 0.0476
38 | GCTAGAAGGCCATTTGGGTCACTCAATGACGGGC | 1.82
39 | TCTTGTAGCTCAATAGAGGTTAAGAAAGTGCGCT | 1.32
40 | TCGAGTAGGTTATGGGCATTCAGAATGGCGTCGA | -0.235
